Laboratory results from PubChem BioAssay AID504607 (Sanford-Burnham Center for Chemical Genomics, 2011).
In all, about 6,200 compounds went through this assay and about 4,800 (77%) were called active. So high a share suggests a set chosen from earlier hits. A selection follows. Unmarked numbers belong to inactive results.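 The calls were made as follows: active = mean inhibition at 8 µM reaching about 37%, which flags the compound as non-specific (limit read from the data); inactive = the rest.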

Assay: luminescence decrease from intact luciferase reporter – cell-based, single concentration, SaOS-2, counter-screen for Mdm2/MdmX interaction inhibitor project, confirmation (AID 504607);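 also: p53-null SaOS-2 cells with luciferase driven by a doxycycline-inducible promoter; compound on cells about two nights before reading with doxycycline added after day one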
Settings: SaOS-2 full-length luciferase counterscreen, at 8 µM, active compounds read high

| SMILES | inhibition |
| --- | --- |
| O=C(/C(=C/c1cccc(Cl)c1)c1nc2ccccc2[nH]1)c1ccccc1 | 97.6% (active) |
| O=C(Cn1nnc(-c2ccccc2)n1)N/N=C/c1ccc(-c2ccc(Cl)cc2)o1 | 106% (active) |
| COc1ccc(C(=O)O/N=C(\N)Cc2ccc(Cl)cc2Cl)cc1OC | 47.8% (active) |
| CCOC(=O)c1c(-c2cccc(C)c2)csc1NC(=O)c1c(-c2ccccc2)noc1C | 52.8% (active) |
| CC(=O)/C(=N\Nc1ccc(Cl)cc1Cl)Sc1cccc2cccnc12 | 19.1% |
| C/C(=N\NC(=O)c1ccccc1F)c1ccccn1 | 52.1% (active) |
| Cc1ccc2occ(/C=N/NC(=O)c3ccccc3C)c(=O)c2c1 | 34.4% |
| Cc1cc(Nc2cc(N3CCN(C)CC3)nc(Sc3ccc(NC(=O)C4CC4)cc3)n2)n[nH]1 | 41.6% (active) |
| Cc1ccc(-c2csc(NC3OC(=O)c4ccccc43)n2)cc1 (stereo not given) | 23.7% |
| CCCCCCCCCCOC(=O)Cn1c(COc2cccc(OC)c2)[n+](C)c2ccccc21 | 31.2% |
| Cc1ccc(-c2cn3cc(C)ccc3n2)cc1 | 29% |
| O=C(CCCN1C(=O)/C(=C/c2ccco2)SC1=S)Nc1ccccc1 | 50% (active) |
| COc1cc(NC(=O)c2cncc(-c3ccc(C#N)cc3)c2)cc(C(=O)Nc2cccc(C(F)(F)F)c2)c1 | 21.1% |
| COc1ccc(C(CCN(Cc2ccc(OC)c(OC)c2)C(=O)CCl)c2ccccc2)cc1 (stereo not given) | 58.4% (active) |
| COc1cc(/C=N/NC(=O)Nc2ccccc2)ccc1OCCOc1ccccc1C | 62.6% (active) |
| COc1ccc(/C=C/C(=O)c2ccc(NS(=O)(=O)c3ccc(C)cc3)cc2)cc1O | 65.2% (active) |
| CC(Nc1nc(N2CCCC2)nc2ccccc12)c1ccccc1 (stereo not given) | 88.5% (active) |
| Clc1cccc(Cl)c1OCCOCCNCc1ccccc1 | 33% |
| O=[N+]([O-])c1c(NCCO)cc(Sc2nc3ccccc3s2)c2nonc12 | 50.4% (active) |
| Cc1ccc(C(=O)N/C(=C/c2ccc(-c3cccc([N+](=O)[O-])c3)o2)C(=O)NCCCN(C)C)cc1 | 44.1% (active) |
